PTHR1 ag – agonists of human PTHR1 parathyroid hormone receptor. HEK293 GP2 PTHR1 cells, GloSensor cAMP luminescence, 1 h. Potency, µM (doses to about 115 µM), for inactives: top-dose activation, usual class: activators. hit rate 0.075% among 410,000. AID 743266; further: nearly all actives have a fitted effect of over 55% in size
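HEK-293-derived GP2 cells expressing PTHR1 and a GloSensor cAMP reporter, 3,000/well, plated overnight, given luciferin plus IBMX (each 0.5 mM as added) for 1 h at 37 °C, then compound for 1 h at 37 °C. Luminescence was read after 15 min at room temperature.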
GLP1R ag – agonists of human GLP-1 receptor; hit rate 0.007% among 380,000; P43220; AID 624172; HEK293 GLP-1R CRE-luciferase, luminescence, 4-6 h; cells express a hypersensitive GLP-1R form; Potency, µM (top dose mostly 45.6 µM), inactives show at the highest dose activation, usual class: activators; further: % of control where 0% means no effect
Target sequence (P43220 whole entry, looked up): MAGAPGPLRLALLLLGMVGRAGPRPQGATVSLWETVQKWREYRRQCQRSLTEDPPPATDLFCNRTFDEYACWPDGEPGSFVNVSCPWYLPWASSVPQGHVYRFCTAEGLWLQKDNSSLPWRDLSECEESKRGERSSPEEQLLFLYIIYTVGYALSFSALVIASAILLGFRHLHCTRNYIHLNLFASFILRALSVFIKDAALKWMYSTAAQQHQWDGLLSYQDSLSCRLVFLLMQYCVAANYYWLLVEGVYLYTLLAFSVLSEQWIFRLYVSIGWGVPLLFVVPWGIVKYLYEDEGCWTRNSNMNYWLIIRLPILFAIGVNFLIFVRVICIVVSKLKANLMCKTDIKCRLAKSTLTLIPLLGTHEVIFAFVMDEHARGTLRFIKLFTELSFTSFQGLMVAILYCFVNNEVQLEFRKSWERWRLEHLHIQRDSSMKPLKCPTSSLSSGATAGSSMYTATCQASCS
GLP-1R inv ag – acts as inverse agonist at human GLP-1 receptor | P43220 | HEK293 GLP-1R CRE-luciferase, luminescence, 24 h; GLP-1R form is constitutively active | Potency, µM (top dose mostly 38.3 µM), without a hit: at the top dose activity change, negative = inhibition, most hits filed as inhibitors | hit rate 1.6% among 410,000 | AID 624417; further: on the % scale 0 is the no-effect control and ±100 the full control effect; nearly all actives have a fitted effect of over 55% in size
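Luminescence readout: a drop in cAMP-driven luciferase signal flags inverse agonism at a constitutively active GLP-1R stably expressed in HEK293. Compound exposure lasted 24 hr at 37 deg C, 5% CO2.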
GLP1R cytotox – cytotoxicity counter-screen for GLP-1 receptor inverse agonists; HEK293 cAMP-luciferase reporter cells, luminescence, 24 h; Potency, µM (series often up to 38.3 µM), without a hit: at the highest dose activity change, negative = inhibition, most hits filed as inhibitors; hit rate 0.13% among 410,000;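 further: loss of luciferase light is scored as toxicity; on the % scale 0 is the no-effect control and ±100 the full control effect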
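MLSMR compounds, 24 hr on cells at 37 deg C/5% CO2; luminescence after luciferase reagent (12 min RT). Inhibition counted as the undesired cytotoxic outcome.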
Numbers without * were called inactive; i = inactive; ? = inconclusive; . = no result shown; [ ] = dose if it differs, or a comment. Sampled rows, rich in hits. Any-hit rate of the full collection: about 1.7%. The call rests on the fitted dose curve; in most records, active means well fitted curve in the direction sought with a large enough effect; inconclusive means small, poorly fitted or top-dose-only effect, or another doubt; inactive means no such curve, though single readings can be large; an effect the other way counts as inactive or inconclusive. Potency means the concentration at half of the fitted maximal effect.

SMILES | PTHR1 ag | GLP1R ag | GLP-1R inv ag | GLP1R cytotox
C=CC[N+]1([C@H]2C[C@H]3[C@@H]4CC[C@H]5C[C@H](OC(C)=O)[C@@H](N6CCCCC6)C[C@]5(C)[C@H]4CC[C@]3(C)[C@H]2OC(=O)CC)CCCCC1 | . | 5% | . | .
COc1ccc(OC)c(CCNc2ncnc3onc(-c4ccc(F)cc4)c23)c1 | -44% | . | ? | 1%
CNC(=S)N1N=C(c2ccc(OC)cc2)CC1c1ccccc1Cl (configuration not stated) | -8% | 12% | 10µM* | 15%
CCc1ccc2oc(-c3ccc(OC)cc3)cc(=Nc3cccc(C(=O)O)c3)c2c1 | -48% | -1% | ? | 5%
Cc1[nH]n2c(=O)cc(C(C)C)nc2c1-c1ccccc1 | -8% | -2% | -21% | -17%
CCOc1ccc(-c2[nH]ncc2-c2ccccc2)c(O)c1 | -17% | 5% | 10µM* | -3%
CCC(=O)N1CCc2cc(S(=O)(=O)NCCC(=O)Nc3ccc(CC)cc3)ccc21 | -26% | . | 15% | -4%
CNC(=S)N/N=C(\C)c1ccccc1 | -26% | -3% | 10µM* | ?
CCOc1ccc(C(=O)C(CCC(CN(C)C)C(=O)c2ccc(OCC)cc2)CN(C)C)cc1 (configuration not stated) | ? | -6% | 1.6µM* | -22%
COc1ccc(Br)cc1CNC(=O)CCCn1c(=O)c2cccn2c2cccnc21 | -44% | . | 3% | 2%
COc1ccc(OC)c(CCNC(=O)c2cc3c(-c4ccccc4F)nn(C)c3s2)c1 | -94% | 0% | ? | -16%
COC(=O)CCNC(=O)NC(CCC(C)C)c1c(-n2cccc2)sc2c1CCN(C)C2 (configuration not stated) | 15% | . | 3% | 7%
OC(c1cc(C(F)(F)F)nc2c(C(F)(F)F)cccc12)C1CCCCN1 (configuration not stated) | -60% | -24% | ? | -4%
CCOc1ccc(NC(=S)N(CCc2c(C)[nH]c3ccc(C)cc23)Cc2ccco2)cc1 | i | -5% | 7.9µM* | 14%
CC1CCN(S(=O)(=O)c2ccc3c(c2)N(CC(=O)NC(C)C)C(=O)CO3)CC1 | i | . | 2% | -14%
CC1CC(C)CN(C(=O)c2ccc3c(c2)N(Cc2ccccc2)CCS3)C1 (configuration not stated) | i | 19% | 11µM* | -16%
Nc1nonc1C(=O)NCCNCc1ccc(Cl)c(Cl)c1 | -2% | -1% | 1% | 3%
COc1cccc(NC(=O)CN(C)C(=O)C23CC4CC(CC(Cl)(C4)C2)C3)c1 | -1% | 2% | 7.9µM* | -14%
COc1ccc(NC(=O)Cn2nnc(-c3ccccc3NS(=O)(=O)c3ccccc3)n2)cc1 | -34% | -2% | 7.1µM* | -1%
COc1ccc(-c2cn3cccnc3n2)cc1NC(=O)Nc1ccc(Cl)cc1 | i | . | -27% | 3%
C=CCn1c(=NC(=O)c2ccc(S(=O)(=O)N3CCc4ccccc4C3)cc2)sc2cc(S(N)(=O)=O)ccc21 | i | 1% | ? | ?
Cc1cc(C(=O)NNc2ccc(F)cc2F)no1 | i | 0% | 2.8µM* | ?
COc1cc(/C=N/O)ccc1OCc1ccc(C(=O)O)cc1 | -48% | -13% | ? | -31%
CC12CC3(C)CC(C)(C1)CC(NC(=O)N1CCCC1)(C2)C3 | i | -5% | 10µM* | -22%
Cc1ccnc(NC(=O)c2oc3ccccc3c2C)c1 | -13% | 0% | 11µM* | 8%
SMILES | PTHR1 ag | GLP1R ag | GLP-1R inv ag | GLP1R cytotox
Cc1cccc(OCCNC(=O)c2cccc(Oc3ccc(C(F)(F)F)cc3[N+](=O)[O-])c2)c1 | -12% | -2% | 2.5µM* | -18%
NC(=S)N/N=C/c1ccccc1OC(=O)/C=C/c1ccccc1 | -10% | 14% | 2.5µM* | -10%
COc1cc2c(cc1[N+](=O)[O-])-c1ccc([N+](=O)[O-])cc1C2=NO | -1% | 11% | 5% | -7%
OC1CC2CCC(C1)N2CCCN1c2ccccc2Sc2ccc(Cl)cc21 (configuration not stated) | -16% | 9% | 2.8µM* | 0%
CCc1cccc(NC(=O)c2ccc(CN3C(=O)C(C)=C(c4ccc(OC)cc4)S3(=O)=O)cc2)c1 | i | . | 0% | 9%
C=CC(COCc1ccccc1)N([C@@H](Cc1ccccc1)C(=O)OC)S(=O)(=O)c1ccccc1Br (some centres not stated) | i | -2% | 3.5µM* | 20%
CC(=O)c1ccc(Nc2cc(C)nc3c(C)cc(C)cc23)cc1 | i | 16% | 8.9µM* | ?

Screening results: PubChem, National Center for Advancing Translational Sciences (NCATS)
